Experimental data published in article PMC7155171, “Probing the Open Global Health Chemical Diversity Library for Multistage-Active Starting Points for Next-Generation Antimalarials” (ACS Infectious Diseases, 2020).
In all, about 68,000 compounds were measured (“% viability”: median about 1.1, lowest 2% from about 0.96 on). The full list was thinned out, with the lowest values kept by preference. The numbers are fractions of the control, whatever unit the source prints.

The compounds below were run on P. falciparum (NF54) stage V gametocytes. Details: primary screen, n=2, fraction of DMSO control; 72 h, 2 µM; inhibitor.
Design: Mature stage V gametocyte viability, MitoTracker Red CMXRos high-content imaging

First: CC(NC(=O)CCC1=NC(=C2N=CN=N2)NO1)c1ccc(F)cc1F (stereo not shown) [DDD01068293]
Second: CN(Cc1ccc(F)c(F)c1)C(=O)CCC1=NC(=C2N=CN=N2)NO1 [DDD01062114]
The “% viability” value of the first is higher: 1.218% for the first, 1.185% for the second.

Going from `CC(=O)N1CCCN(C(=O)CCOc2ccc(C(C)C)cc2)CC1` [DDD01298039] to `Cn1cc(C(=O)N2CCCC(c3cc(=O)n(C)[nH]3)C2)cn1` (stereo not shown) [DDD01060486], the “% viability” value rises from 0.9627% to 1.105%.

First: CCCc1nn(C)c(N)c1-c1ccc2c(c1)OCO2 [DDD01074641]
Second: CCc1nn(C)c(N)c1-c1ccc2c(c1)OCO2 [DDD01074639]
The “% viability” value of the first is lower: 1.2104% for the first, 1.278% for the second.

Compared with `Cc1ccc(S(=O)(=O)Cc2noc([C@@H]3C[C@@H](O)CN3C(C)C)n2)cc1` [DDD01025534], `CCc1nc(CN(C)C2CCN(CCn3cc(C#N)cn3)C2)no1` (stereo not shown) [DDD01304196] is lower in “% viability” value: 1.063% for the first, 1.045% for the second.

Compared with `Cn1ccc(C(=O)N2CCCC(c3cc(=O)n(C)[nH]3)C2)n1` (stereo not shown) [DDD01060541], `CCc1cc(=O)n2nc(C3CCCN3C(=O)c3ccccn3)cc2[nH]1` (stereo not shown) [DDD01057178] is higher in “% viability” value: 0.9912% for the first, 1.278% for the second.

Going from `Cc1[nH]n(C2CCS(=O)(=O)C2)c(=O)c1Cc1ccccc1Cl` (stereo not shown) [DDD01026964] to `Cc1[nH]n(C2CCS(=O)(=O)C2)c(=O)c1Cc1cccc(Cl)c1` (stereo not shown) [DDD01026994], the “% viability” value rises from 1.154% to 1.159%.

First: Cn1nc(C2CCC2)c(-c2ccc3c(c2)OCO3)c1N [DDD01074643]
Second: Cn1nc(C2CC2)c(-c2ccc3c(c2)OCO3)c1N [DDD01074640]
The “% viability” value of the first is lower: 1.107% for the first, 1.305% for the second.

First: CCn1[nH]cc2nc(-c3cc(OC)c(OC)cc3OC)nc1-2 [DDD01254934]
Second: COc1cc2c(cc1-c1nc3c[nH]n(C)c-3n1)OCO2 [DDD01248770]
The “% viability” value of the first is lower: 1.131% for the first, 1.141% for the second.

Compared with `COc1cc2c(cc1-c1nc3c[nH]n(C(C)C)c-3n1)OCO2` [DDD01249461], `COc1cc2c(cc1-c1nc3c[nH]n(C(C)C4CC4)c-3n1)OCO2` (stereo not shown) [DDD01244142] is lower in “% viability” value: 1.226% for the first, 1.215% for the second.

Compared with `COCC(=O)N1Cc2[nH]c3c(C)c(-c4cccs4)nn3c(=O)c2C1` [DDD01056747], `Cc1ccc(CN2CCc3c([nH]c4cc(C5CC5)nn4c3=O)C2)s1` [DDD01058491] is higher in “% viability” value: 0.9901% for the first, 1.123% for the second.

Going from `Cc1[nH]n(C2CCS(=O)(=O)C2)c(=O)c1CCc1ccccc1` (stereo not shown) [DDD01026977] to `Cc1[nH]n(Cc2ccc(F)cc2)c2nnc(N)c1-2` [DDD01012470], the “% viability” value falls from 1.342% to 1.161%.
